Among the test systems are DU-145 prostate; K-562 leukemia; MALME-3M melanoma; MDA-MB-231 breast; RXF 393 renal; SF-268 CNS; SF-295 CNS; SF-539 CNS; UACC-257 melanoma; M14 melanoma; HT29 colon; SNB-75 CNS; SNB-19 CNS; U251 CNS; PC-3 prostate; SK-MEL-5 melanoma; UACC-62 melanoma; LOX IMVI melanoma; SK-MEL-28 melanoma.
Holding throughout (test): NCI-60 one-dose screen, 48 h (100 = growth as untreated, 0 = no growth, -100 = all killed)
Holding throughout (conditions): 10 µM unless noted

This is part of a sample that, as a whole, favours compounds with a hit. Of some 83,000 tested, about 20% had one in any assay.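 Testing used 96-well plates and a 48-hour single-concentration exposure. Example: -40 means 40% of the starting cells died.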 Unmarked numbers belong to inactive results. Active and inactive are the calls of the source. The calls were made as follows: active = growth percent below 10; inactive = the rest.

In the case of `CCc1ncnc2c1ccn2C(C)c1ccc(OC)c(F)c1` (centres undefined), the growth in the test with DU-145 prostate is 82.3%; with K-562 leukemia it was 11.5%; with MALME-3M melanoma, 74.9%; in the test with MDA-MB-231 breast, 56.7%; with RXF 393 renal it was 76.5%; in the test on SF-268 CNS it was 63.2%. In addition, the growth in the test on SF-295 CNS is 36%; with SF-539 CNS, 70.6%; with UACC-257 melanoma, 40%; with M14 melanoma it was 36.3%; with HT29 colon, 14%; in the test with SNB-75 CNS it was 35.8%. For the same compound, the growth with SNB-19 CNS was 53.2%; with U251 CNS, 35.3%; in the test with PC-3 prostate, 53.8%; in the test with SK-MEL-5 melanoma, 33%; in the test with UACC-62 melanoma, 39.8%; in the test on LOX IMVI melanoma it was 45.3%. Also, in the test with SK-MEL-28 melanoma, the growth is 66.5%.

With `N#CSc1c[nH]c2cccc(/C=C/C(=O)/C=C(/C=C/c3cccc4[nH]cc(SC#N)c34)OB(F)F)c12`, the growth with DU-145 prostate was -69.4% (active); in the test on K-562 leukemia, -14.8% (active); in the test with MALME-3M melanoma, -52.8% (active); with MDA-MB-231 breast, -42.3% (active); with RXF 393 renal it was -77.6% (active); in the test with SF-268 CNS it was 8.33% (active). Also, the growth with SF-295 CNS is -4.04% (active); in the test on SF-539 CNS it was -8.18% (active); with UACC-257 melanoma, -50.6% (active); with M14 melanoma, -40.9% (active); with HT29 colon, -74.5% (active); with SNB-75 CNS, -31.5% (active). The growth in the test with SNB-19 CNS is 19.1%; in the test on U251 CNS it was -83.3% (active); with PC-3 prostate, -19.6% (active); in the test with SK-MEL-5 melanoma, -74.1% (active); in the test with UACC-62 melanoma, -50.5% (active); with LOX IMVI melanoma it was -85.4% (active). The growth with SK-MEL-28 melanoma is -47.9% (active).

As to `O=C1Nc2ccccc2/C1=C/c1nc2ccccc2c(=O)[nH]1`, the growth was 99.3% in the test with DU-145 prostate; 86.2% with K-562 leukemia; 92.8% in the test with MALME-3M melanoma; 84.5% in the test with MDA-MB-231 breast; 96% in the test on RXF 393 renal; 94.6% with SF-268 CNS. Also, the growth in the test with SF-295 CNS was 101%; with SF-539 CNS it was 93.6%; in the test with UACC-257 melanoma, 104%; in the test on M14 melanoma, 82.2%; with HT29 colon, 105%; with SNB-75 CNS, 88.9%. Moreover, the growth with SNB-19 CNS was 95.5%; in the test with U251 CNS, 96.3%; in the test on PC-3 prostate, 77.7%; with SK-MEL-5 melanoma, 94.4%; with UACC-62 melanoma, 96.1%; in the test on LOX IMVI melanoma it was 82.1%. Further, the growth in the test on SK-MEL-28 melanoma is 109%.

For the compound `COc1c(C(=O)Nc2ccc(C)c(Br)c2)ccc2ccccc12`, the growth was 96.8% in the test with DU-145 prostate; 41.9% with K-562 leukemia; 84.4% in the test with MALME-3M melanoma; 104% in the test on MDA-MB-231 breast; 81.1% with RXF 393 renal; 96.5% in the test with SF-268 CNS. Besides, the growth is 90.6% in the test with SF-295 CNS; 92.2% in the test with SF-539 CNS; 98.3% in the test with UACC-257 melanoma; 81.1% in the test on M14 melanoma; 78.5% in the test with HT29 colon; 88.4% with SNB-75 CNS. For the same compound, the growth in the test with SNB-19 CNS is 95.3%; with U251 CNS it was 96.2%; in the test on SK-MEL-5 melanoma it was 98.3%; with UACC-62 melanoma, 71.6%; in the test with LOX IMVI melanoma, 95.1%; in the test on SK-MEL-28 melanoma, 93.3%.

For the compound `CC1(C)CC(=O)C2=C(C1)N(c1ccc(OC(F)(F)F)cc1)C(N)=C(C#N)C2c1ccc(Br)cc1F` (centres undefined), the growth in the test on DU-145 prostate is 96.5%; in the test with K-562 leukemia it was 75.5%; in the test on MALME-3M melanoma, 46.8%; with MDA-MB-231 breast, 61.2%; in the test on RXF 393 renal, 42.9%; in the test with SF-268 CNS, 36.6%. Also, the growth with SF-295 CNS was 42.2%; in the test on SF-539 CNS, 75%; in the test on UACC-257 melanoma, 80.9%; in the test with M14 melanoma, 79.1%; with HT29 colon it was 79.7%; in the test on SNB-75 CNS, 54.1%. The growth with SNB-19 CNS is 34.4%; with U251 CNS it was 56.2%; in the test on PC-3 prostate, 51.9%; in the test with SK-MEL-5 melanoma it was 92.9%; with UACC-62 melanoma, 78.5%; in the test with LOX IMVI melanoma, 54.5%. Moreover, the growth in the test on SK-MEL-28 melanoma is 90.8%.

The record behind these values is PubChem BioAssay (NCI).
